# Assay results reported in a collection of fitness landscapes (doi:10.1126/science.1257360).
# Whole data set: some 140,000 sequences, median “enrichment ratio after two sorts for PhoP signalling” near 0, cut for the highest 2% near 11. For the sample, the highest values were picked, then their nearest neighbours and some sequences at random.
# B1: PhoQ; a variant is named by its letters at X, in order, P23837 (parent)
# chain: MKKLLRLFFPLSLRVRFLLATAAVVLVLSLAYGMVALIGYSVSFDKTTFRLLRGESNLFYTLAKWENNKLHVELPENIDKQSPTMTLIYDENGQLLWAQRDVPWLMKMIQPDWLKSNGFHEIEADVNDTSLLLSGDHSIQQQLQEVREDDDDAEMTHSVAVNVYPATSRMPKLTIVVVDTIPVELKSSYMVWSWFIYVLSANLLLVIPLLWVAAWWSLRPIEALAKEVRELEEHNRELLNPATTRELTSLVRNLNRLLKSERERYDKYRTTLTDLTHSLKTPLXXLQXXLRSLRSEKMSVSDAEPVMLEQISRISQQIGYYLHRASMRGGTLLSRELHPVAPLLDNLTSALNKVYQRKGVNISLDISPEISFVGEQNDFVEVMGNVLDNACKYCLEFVEISARQTDEHLYIVVEDDGPGIPLSKREVIFDRGQRVDTLRPGQGVGLAVAREITEQYEGKIVAGESMLGGARMEVIFGRQHSAPKDE
# Variants of: B1
# Assay: enrichment ratio after two sorts for PhoP signalling (ratio (wild type AVST 3.29)); higher = more functional
# Details: with PhoP (E. coli)
row,Variant,enrichment ratio
1,IFIA,≤ 0.25
2,IGQM,≤ 0.25
3,PWGS,≤ 0.25
4,AYGE,≤ 0.25
5,THGQ,≤ 0.25
6,LATF,≤ 0.25
7,VFAS,≤ 0.25
8,ESNS,≤ 0.25
9,PACG,≤ 0.25
10,ITYK,≤ 0.25
11,HKVF,≤ 0.25
12,KKSE,≤ 0.25
13,ILEH,≤ 0.25
14,DMQF,≤ 0.25
15,TMHQ,15.4
16,TMHP,≤ 0.25
17,TMQF,16.1
18,TMWQ,≤ 0.25
19,TMWH,≤ 0.25
20,MPHD,≤ 0.25
21,PCPI,≤ 0.25
22,GGFW,≤ 0.25
23,ESEG,≤ 0.25
24,PDQD,≤ 0.25

row,Variant,enrichment ratio
1,VWER,≤ 0.25
2,MRPD,≤ 0.25
3,SKKL,≤ 0.25
4,SKPL,≤ 0.25
5,SKTI,14.2
6,SKMV,14.3
7,SKMI,4.44
8,SKCK,≤ 0.25
9,SKTS,3.33
10,SKCL,11.8
11,SKAV,4.49
12,SKTA,0.276
13,SKCI,16.6
14,SKCS,6.51
15,VFSR,≤ 0.25
16,FRTG,≤ 0.25
17,PMFK,≤ 0.25
18,FGSI,≤ 0.25
19,VKKE,≤ 0.25
20,PRSV,≤ 0.25
21,SKCY,16.7
22,SKCT,14.2
23,SKCE,5.46
24,SKKI,≤ 0.25

row,Variant,enrichment ratio
1,SKKQ,≤ 0.25
2,SKMT,10.8
3,SKMQ,13.1
4,SKAT,5.34
5,SKPI,≤ 0.25
6,SKHP,≤ 0.25
7,SKPY,≤ 0.25
8,SKCA,11.7
9,DRIT,≤ 0.25
10,DNWQ,≤ 0.25
11,SKCF,13.8
12,MKCF,≤ 0.25
13,SKIV,4.99
14,SKHF,≤ 0.25
15,SKFW,≤ 0.25
16,SKCV,12.3
17,IRSK,≤ 0.25
18,GTMP,≤ 0.25
19,NADQ,≤ 0.25
20,QEYQ,30.4
21,RGYQ,≤ 0.25
22,NGYQ,≤ 0.25
23,QGYQ,13.9
24,YTYQ,≤ 0.25

row,Variant,enrichment ratio
1,QPYQ,≤ 0.25
2,TTYQ,11.4
3,KSYQ,≤ 0.25
4,QTYQ,4.58
5,STYQ,≤ 0.25
6,FFYQ,≤ 0.25
7,TGYQ,15.9
8,DEAF,≤ 0.25
9,WEER,≤ 0.25
10,ADHC,≤ 0.25
11,NYMN,≤ 0.25
12,WKDT,≤ 0.25
13,EGGF,≤ 0.25
14,WIPQ,≤ 0.25
15,TQYD,3.43
16,IQYQ,≤ 0.25
17,TQYQ,27.1
18,TGDI,≤ 0.25
19,WKRD,≤ 0.25
20,KGIQ,≤ 0.25
21,SPAN,≤ 0.25
22,TVAN,16.9
23,PVAA,≤ 0.25
24,FVAT,≤ 0.25

row,Variant,enrichment ratio
1,NVAG,≤ 0.25
2,PVAG,≤ 0.25
3,TVAG,17.8
4,FVAA,≤ 0.25
5,NVAN,≤ 0.25
6,TVAT,16.8
7,TVAA,20.7
8,NVAT,≤ 0.25
9,RYVN,≤ 0.25
10,RYKH,≤ 0.25
11,MFLN,≤ 0.25
12,RRDC,≤ 0.25
13,MLNF,≤ 0.25
14,THAN,13.2
15,NHAN,≤ 0.25
16,PVMT,≤ 0.25
17,KCMT,≤ 0.25
18,TVAS,14.3
19,NVAS,≤ 0.25
20,TVMT,12.2
21,SHAN,≤ 0.25
22,FVAS,≤ 0.25
23,PEFN,≤ 0.25
24,PTTH,1.43

row,Variant,enrichment ratio
1,DIRA,≤ 0.25
2,HQWG,≤ 0.25
3,ADSS,≤ 0.25
4,AGSS,11.2
5,ANSR,≤ 0.25
6,AKSS,8.3
7,AHSS,≤ 0.25
8,AQSS,11.7
9,NGSS,≤ 0.25
10,ANSS,12.7
11,AGSK,0.857
12,LTKW,≤ 0.25
13,FSPG,≤ 0.25
14,VPLL,≤ 0.25
15,NLEV,≤ 0.25
16,EVYR,≤ 0.25
17,QKGY,≤ 0.25
18,YAYC,≤ 0.25
19,RGYC,≤ 0.25
20,QTYC,0.887
21,FFYC,≤ 0.25
22,TGYC,13.2
23,KAYC,≤ 0.25
24,NGYC,≤ 0.25

row,Variant,enrichment ratio
1,TAYC,11.3
2,QGYC,13.7
3,KTHY,≤ 0.25
4,GMIR,1.56
5,TGTT,11.2
6,NPLD,≤ 0.25
7,SLDR,≤ 0.25
8,TAGG,3.74
9,VTSS,≤ 0.25
10,YGPF,≤ 0.25
11,MAMI,8.98
12,QEML,≤ 0.25
13,APML,≤ 0.25
14,NEML,0.665
15,YWML,≤ 0.25
16,NIML,6.63
17,TTML,28.8
18,AGML,16.1
19,ANML,13
20,AEML,14.4
21,WIML,≤ 0.25
22,PNML,≤ 0.25
23,HMSC,≤ 0.25
24,RRES,≤ 0.25

row,Variant,enrichment ratio
1,YPTI,≤ 0.25
2,IDRY,≤ 0.25
3,AKML,9.72
4,YHML,≤ 0.25
5,ACIL,10.3
6,NHML,≤ 0.25
7,WQML,≤ 0.25
8,THML,12.8
9,ACML,17.8
10,FDML,≤ 0.25
11,SQML,4.5
12,ACRL,≤ 0.25
13,ADML,21.8
14,AQML,24.2
15,LQYI,≤ 0.25
16,LLQA,≤ 0.25
17,YWKI,≤ 0.25
18,RIIT,≤ 0.25
19,VAHN,≤ 0.25
20,PEIM,≤ 0.25
21,VACQ,≤ 0.25
22,AWDP,≤ 0.25
23,AYET,≤ 0.25
24,GVGM,≤ 0.25

row,Variant,enrichment ratio
1,RTSP,≤ 0.25
2,PEMC,≤ 0.25
3,IARY,≤ 0.25
4,KKML,≤ 0.25
5,ATML,11.3
6,EQML,≤ 0.25
7,AIML,21.2
8,AYML,≤ 0.25
9,NQML,≤ 0.25
10,YAML,8.51
11,AAML,14.7
12,AHML,4.34
13,VHML,≤ 0.25
14,IAML,4.62
15,TQML,22.5
16,NGCN,≤ 0.25
17,YSQW,≤ 0.25
18,TCLD,≤ 0.25
19,PESS,≤ 0.25
20,GNCM,11.7
21,GECM,15.3
22,GECK,≤ 0.25
23,GAAM,≤ 0.25
24,GICK,9.7

row,Variant,enrichment ratio
1,RICM,≤ 0.25
2,GICM,38.3
3,GACM,12.2
4,GEWM,≤ 0.25
5,GTCM,5.28
6,GGCM,9.15
7,GACK,≤ 0.25
8,SFIL,≤ 0.25
9,GTSW,≤ 0.25
10,QVGM,0.458
11,TTQP,≤ 0.25
12,LWAS,≤ 0.25
13,DYTN,≤ 0.25
14,KMCM,≤ 0.25
15,GMCM,22
16,KRCM,≤ 0.25
17,GMCK,≤ 0.25
18,TRCM,12.4
19,HRCM,≤ 0.25
20,EYMP,≤ 0.25
21,MHHS,≤ 0.25
22,YVFC,≤ 0.25
23,GPTW,≤ 0.25
24,RAKA,≤ 0.25

row,Variant,enrichment ratio
1,AGTK,≤ 0.25
2,TGTI,13.2
3,AGTH,5.3
4,RGTI,≤ 0.25
5,AGTI,16.7
6,KSTI,≤ 0.25
7,QIMM,≤ 0.25
8,SDFW,≤ 0.25
9,QQHA,≤ 0.25
10,GQMD,≤ 0.25
11,YKAP,≤ 0.25
12,KLPM,≤ 0.25
13,FVPN,≤ 0.25
14,ATAN,29.1
15,AQAA,12.7
16,WQAS,≤ 0.25
17,YTAN,≤ 0.25
18,AQAS,18.6
19,ATMN,≤ 0.25
20,AKAN,≤ 0.25
21,AQQN,≤ 0.25
22,AKAA,4.65
23,AQAN,18.7
24,AKAS,9.64

row,Variant,enrichment ratio
1,IQAA,≤ 0.25
2,AYFR,≤ 0.25
3,WMYW,≤ 0.25
4,IMAW,≤ 0.25
5,RNGP,≤ 0.25
6,PWQL,0.791
7,DNHF,≤ 0.25
8,TNNI,3.41
9,KAGF,≤ 0.25
10,NAGF,≤ 0.25
11,MAVK,≤ 0.25
12,MAGS,17.7
13,MAGF,14.5
14,MAGD,≤ 0.25
15,AHRA,≤ 0.25
16,CFDS,≤ 0.25
17,MCPV,≤ 0.25
18,DLEL,≤ 0.25
19,LYPG,≤ 0.25
20,ASMH,16.5
21,ASTH,6.74
22,ASVH,8.62
23,ASCF,9.91
24,KSMH,≤ 0.25

row,Variant,enrichment ratio
1,ASCH,13.6
2,KDVM,≤ 0.25
3,DIWH,≤ 0.25
4,RDYH,≤ 0.25
5,KKLQ,≤ 0.25
6,YHEH,≤ 0.25
7,RDFI,≤ 0.25
8,LTYT,≤ 0.25
9,QEYT,20.9
10,QRYT,≤ 0.25
11,LNYT,≤ 0.25
12,MVFE,≤ 0.25
13,STYT,0.437
14,LEYT,11.9
15,MVFQ,13.2
16,QGFE,≤ 0.25
17,MVHP,0.338
18,QGFQ,13.4
19,FFFQ,≤ 0.25
